PI5P4K alpha inh: qHTS for Inhibitors of phosphatidylinositol 5-phosphate 4-kinase (PI5P4K); Phosphatidylinositol 5-phosphate 4-kinase type-2 alpha (Homo sapiens), P48426; PI5P4Kalpha enzyme, ADP-Glo luminescence, 60 min; hits give low values; max response, %; hit rate 1.2% among 330,000; AID 652105, 2013; active means max response of -50% or lower; inconclusive means between -30% and -50%; inactive means -30% or higher; further: value at the top dose of about 77 µM; on the % scale 0 is the no-effect control and ±100 the full control effect
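Reactions run in 0.038 M HEPES pH 7.4, 0.28 mM EGTA, 0.1% CHAPS and 5% DMSO, with PI5P4Kalpha, substrate, compound and 5 microM ATP final, one hour at room temperature. Readout is ADP-Glo luminescence.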
Pol eta inh-1: qHTS for Inhibitors of Polymerase Eta | AID 588591, 2011 | Potency, µM (doses to about 114 µM), for the others: at the highest dose activity change, negative = inhibition, usual class: inhibitors | hit rate 1.2% among 390,000 | recombinant Pol eta, fluorescent DNA replication assay; further: potency means the concentration at half of the fitted maximal effect; on the % scale 0 is the no-effect control and ±100 the full control effect
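Pol eta (10 nM) was preincubated with compounds for 15 min at room temperature, after which fluorescent replication substrate (50 nM final) was added to start the reaction. Fluorescence was read kinetically at 0 and 10 min.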
POLB inh: qHTS Assay for Inhibitors of DNA Polymerase Beta. AID 485314, 2010. hit rate 1.3% among 340,000. P06746. Potency, µM (doses to about 114 µM), for the others: top-dose activity change, negative = inhibition, hits mostly inhibitors. Pol beta primer extension/strand displacement, fluorescence kinetic; further: potency means the concentration at half of the fitted maximal effect; on the % scale 0 is the no-effect control and ±100 the full control effect
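Curves were derived by four-parameter Hill fits of normalized qHTS data. The kinetic fluorescent primer-extension read was taken at 0 and 10 min after 50 nM substrate, following a 15 min room-temperature preincubation of 10 nM enzyme with compounds.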
POLI inh: qHTS for Inhibitors of Polymerase Iota. DNA polymerase iota (Homo sapiens), Q9UNA4. Pol iota fluorescent replication assay, 10 min. Potency, µM (doses to about 115 µM), inactives show at the top dose activity, negative = inhibition, usual class: inhibitors. hit rate 1% among 390,000; further: potency means the concentration at half of the fitted maximal effect
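Pol iota at 10 nM preincubated 15 min with compounds at room temperature; reaction started with fluorescent substrate, 50 nM final. Fluorescence read kinetically at 0 and 10 min; buffer-only wells as negative control.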
PI4K2A inh: qHTS for small molecular inhibitors of PI4K2A | Phosphatidylinositol 4-kinase type 2-alpha (Homo sapiens), Q9BTU6 | purified PI4K2A, ADP-Glo luminescence, 1 h; hits give low values | activity change, negative = inhibition, % at 76.9 µM | hit rate 0.13% among 420,000; in the data active means activity change below about -50%; inconclusive means mostly about -30% to -49%;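 further: -100% = wells without enzyme as full effect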
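PI4K2A activity was measured by ADP-Glo luminescence: enzyme (4 ug/mL stock) and phosphatidylinositol (1.2 mM stock) in Tris pH 7.5/MgCl2/EGTA/Triton X-100 buffer were reacted with ATP (300 microM stock) for one hour at ambient temperature.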
Pol kappa inh-1: qHTS for Inhibitors of Polymerase Kappa; hit rate 0.53% among 400,000; purified Pol kappa, fluorescent DNA synthesis assay, 10 min; Potency, µM (top dose mostly 107 µM), inactives show top-dose activity, negative = inhibition, most hits filed as inhibitors; DNA polymerase kappa (Homo sapiens), Q9UBT6; AID 588579, 2011; further: potency means the concentration at half of the fitted maximal effect; on the % scale 0 is the no-effect control and ±100 the full control effect
Target sequence (Q9UBT6 whole entry, looked up): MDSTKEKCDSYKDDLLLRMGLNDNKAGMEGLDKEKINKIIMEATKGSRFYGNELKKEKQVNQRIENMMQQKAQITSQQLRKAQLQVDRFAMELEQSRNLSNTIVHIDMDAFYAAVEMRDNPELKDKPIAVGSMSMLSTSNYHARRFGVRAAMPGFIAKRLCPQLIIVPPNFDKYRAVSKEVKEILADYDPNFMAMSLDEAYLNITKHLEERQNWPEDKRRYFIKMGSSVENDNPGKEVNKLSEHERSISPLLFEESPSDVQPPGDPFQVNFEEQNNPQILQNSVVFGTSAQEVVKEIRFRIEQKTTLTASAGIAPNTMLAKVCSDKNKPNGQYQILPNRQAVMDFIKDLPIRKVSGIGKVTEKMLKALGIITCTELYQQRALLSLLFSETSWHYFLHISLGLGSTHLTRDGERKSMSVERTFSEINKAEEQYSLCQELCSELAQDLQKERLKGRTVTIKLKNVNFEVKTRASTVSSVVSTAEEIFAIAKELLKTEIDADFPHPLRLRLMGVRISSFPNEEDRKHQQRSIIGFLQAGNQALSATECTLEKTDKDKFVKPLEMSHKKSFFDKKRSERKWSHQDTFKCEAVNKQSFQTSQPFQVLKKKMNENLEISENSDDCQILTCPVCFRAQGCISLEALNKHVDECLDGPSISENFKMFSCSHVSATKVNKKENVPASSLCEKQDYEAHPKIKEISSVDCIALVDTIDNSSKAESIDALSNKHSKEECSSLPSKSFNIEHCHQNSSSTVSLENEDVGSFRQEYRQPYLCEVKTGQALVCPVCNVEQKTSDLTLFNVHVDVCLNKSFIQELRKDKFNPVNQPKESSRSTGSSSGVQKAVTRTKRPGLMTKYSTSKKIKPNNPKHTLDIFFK
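Here, compound and 10 nM enzyme are combined for 15 min at room temperature; adding 50 nM substrate (final) starts DNA synthesis, tracked by fluorescence at 0 and 10 min against buffer-only wells.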
Pol kappa inh-2: qHTS for Inhibitors of Polymerase Kappa: Confirmatory Assay for Cherry-picked Compounds; shares compounds with Pol eta inh-1; purified Pol-kappa, fluorescent strand-displacement substrate; Potency, µM, hits mostly inhibitors; hit rate 76% among 920; further: potency means the concentration at half of the fitted maximal effect
Pol eta inh-2: qHTS for Inhibitors of Polymerase Eta: Confirmatory Assay for Cherry-picked Compounds; AID 720502, 2013; Pol eta primer extension, TAMRA/BHQ fluorescence, 10 min; shares compounds with Pol eta inh-1; hit rate 64% among 2,600; Potency, µM, actives largely listed as inhibitors; further: potency means the concentration at half of the fitted maximal effect
The depositor's hits bear a star; u = inconclusive; x = not tested or not shown; ! = not active in a repeat; [ ] = another dose, or the depositor's remark. Rows were chosen to be rich in hits. Some 2.8% of all compounds tested hit in one or more screens of this group. Unless noted, the call rests on the fitted dose curve; in most records, active means well fitted inhibition curve with a large enough effect; inconclusive means small, poorly fitted or top-dose-only effect, or another doubt; inactive means no such curve, though single readings can be large or run the other way.

SMILES | PI5P4K alpha inh | Pol eta inh-1 | POLB inh | POLI inh | PI4K2A inh | Pol kappa inh-1 | Pol eta inh-2 | others
O=C1C[C@H](c2ccc(O)cc2)Oc2cc(O[C@@H]3O[C@H](CO)[C@@H](O)[C@H](O)[C@H]3O)cc(O[C@@H]3O[C@H](CO)[C@@H](O)[C@H](O)[C@H]3O)c21 | -2 | -6% | x | -4% | -9 | -1% | x
COc1ccc(Cl)cc1-c1cc(C(=O)NCc2cccc(C(F)(F)F)c2)[nH]n1 | -3 | x | x | x | 5 | x | x
COc1ccccc1-c1ccc(/C=C2\C=CC(=O)O2)o1 | -27 | 25µM* | -100% | 20µM* | -13 | 35µM* | 54*
O=c1cc(-c2ccc(O)c(-c3c(O)cc(O)c4c(=O)cc(-c5ccc(O)cc5)oc34)c2)oc2cc(O)cc(O)c12 | -96* | 18µM* | -22% | 32µM* | -3 | 79µM* | 34*
CS(=O)(=O)N1Cc2ccccc2CC1C(=O)O (stereo not drawn) | -9 | 8.9µM* | 18µM* | u | 1 | u | 60*
CCOC(=O)C1=C(O)/C(=C\c2ccc(CNC(=O)C(=O)Nc3ccccc3)o2)N=C1C | -65* | 10µM* | 8.9µM* | 18µM* | -23 | u | 48* | Pol kappa inh-2=53*
COc1cc(NC(=O)CSc2nnc3c(n2)[nH]c2ccc(OC)cc23)cc(OC)c1 | x | x | x | 8% | x | -3% | x
O=C1N/C(=C/c2cccn2-c2ccc(F)cc2)C(=O)N1Cc1ccccc1 | x | -3% | 8% | -16%[58.9 µM] | 6 | -1% | x
Cc1cccc2cc3c(N)c(C#N)sc3nc12 | 6 | -17% | u | u | 4 | -11% | x
O=C(NNc1c2ccccc2nc2ccccc12)c1cccc(O)c1 | -1 | -18% | u | -3% | -6 | -28% | x
C[C@@H]1CCC[C@]2(C)CCCC[C@@]12O | x | x | x | x | x | 19%[60.1 µM] | x
c1csc(Cc2nn3c(-c4n[nH]c5c4CCC5)nnc3s2)c1 | u | 11µM* | 28µM* | u | -29 | -33% | u
Cc1cc(/C=C(/C#N)c2nc3ccccc3[nH]2)c(C)n1-c1ccccc1C(=O)O | -23 | 18µM* | 20µM* | 11µM* | 0 | u | 38* | Pol kappa inh-2=17*
CCOC(=O)/C=C/C(=O)Nc1ccc(S(=O)(=O)Nc2nccs2)cc1 | -3 | 45µM* | -2% | 25µM* | 2 | -39% | u
CCOc1ccc(NC(=O)CCn2c(-c3ccc(F)cc3)cc(C(C)=O)c2C)cc1 | x | -2% | -16% | 20% | -2 | -12%[60.1 µM] | x
CN(C(=O)/C=C/c1ccco1)c1ccccc1C(=O)O | 2 | 45µM* | 18µM* | u | 2 | u | u
C=C1C=C(C(F)F)n2ncc(C(=O)NCc3ccccc3)c2N1 | x | x | x | 19% | x | 13% | x
O=C(Oc1ccccc1F)c1ccc2c(=O)n3c(nc2c1)CCC3 | -1 | u | x | u | -9 | -28% | 67*
CCN(CC)C(=O)CSc1nc(-c2ccc(C)cc2)nc2c1Cc1c(CO)cnc(C)c1O2 | x | -3% | 24% | -4% | -6 | -9% | x
O=Cc1cn(CCC(=O)O)nc1-c1cc2ccccc2o1 | -10 | 20µM* | 18µM* | u | 5 | u | u | Pol kappa inh-2=21*
CCc1ccc(NS(=O)(=O)c2ccc3[nH]cc(C(=O)N(C)Cc4ccco4)c(=O)c3c2)cc1 | x | 89µM* | 45µM*! | u | -4 | -24% | u
CCn1c(O)c2ccc(C(=O)N=NC(=O)c3ccccc3)cc2c1O | -8 | -3% | 58% | 13% | -4 | -5% | x
CC(C)(C)n1ncc2c(=O)n(Cc3ccc(Cl)c(F)c3)cnc21 | x | x | x | -12% | x | 1% | x
CC(C)=CCC/C(C)=C/CC/C(C)=C/CCC(=O)OC/C=C(\C)CCC=C(C)C | x | x | x | x | -2 | x | x
CC(=O)OCC1=C(C(=O)O)N2C(=O)C(NC(=O)c3ccc(COc4ccc(Cl)cc4)o3)C2SC1 (stereo not drawn) | -28 | 50µM* | u | u | 12 | u | 38* | Pol kappa inh-2=30*
SMILES | PI5P4K alpha inh | Pol eta inh-1 | POLB inh | POLI inh | PI4K2A inh | Pol kappa inh-1 | Pol eta inh-2 | others
CCc1ccc(S(=O)(=O)c2cn(Cc3ccccc3F)c3cc(OC)c(OC)cc3c2=O)cc1 | x | -5% | 2% | 16% | 2 | -8% | x
COc1cc(CCc2ccccc2)c(C(=O)O)c(O)c1C/C=C(/C)CCC=C(C)C | -2 | 32µM* | x | u | 3 | 79µM* | 85* | Pol kappa inh-2=u
CC(C)C1Nc2ccc(C(=O)O)cc2C2C=CCC21 (stereo not drawn) | u | 20µM* | 13µM* | u | -7 | u | 27*
Cc1ccc(N2CC(C(=O)Nc3cccc(C(=O)NC4CC4)c3)CC2=O)cc1 (stereo not drawn) | -4 | 35µM* | x | u | 13 | 0% | x | Pol kappa inh-2=u
O=C1NC(=S)NC1=Cc1ccco1 | -93* | 13µM* | x | u | 0 | u | 76* | Pol kappa inh-2=34*
Cc1ccc(-c2nc3c(c(SCC(=O)N4CCOCC4)n2)Cc2c(CO)cnc(C)c2O3)cc1 | -6 | u | -30% | 79µM* | -5 | -20% | u
CCCC[n+]1c(C)ccc2ccccc21 | x | x | x | -4% | x | 9% | x
C[C@@H]1CCN(C2CC2)S(=O)(=O)c2ccc(N3CCC[C@@H]3C)cc2O1 | x | x | x | x | -2 | x | x
COc1cc(OC)c2c(c1C(CCN1CCCC1)c1ccc(N(C)C)cc1)OC(=O)CC2c1ccc(N(C)C)cc1 (stereo not drawn) | x | x | x | u | x | -10% | x
O=C(O)c1ccccc1C1=Nc2ccc(O)cc2Oc2cc(O)ccc21 | u | u | 50µM* | 40µM* | 0 | -20% | x | Pol kappa inh-2=u
O=C(CSc1nc2ccsc2c(=O)n1Cc1ccc(C(=O)O)cc1)NCc1ccco1 | 7 | 45µM* | -6% | u | 12 | -21% | u

Screening results as filed in PubChem BioAssay.
